Experimental data: PubChem BioAssay AID1063 (University of Pittsburgh Molecular Library Screening Center, 2008)
Among all 200,000 compounds or so, about 18,000 (9%) were called active. The entries come from a sample that favours actives as a whole. Values without a mark were called inactive. Cut-off read from the data, not from the text of the source: active = inhibition above about 50%; inactive = the rest.

assay: Leishmania major promastigote growth inhibition, primary screen (AID 1063); conditions: Leishmania major promastigotes, resazurin fluorescence viability; at 10 µM; hits give high values;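 note: promastigotes grown with compound for 44 hours at 28 °C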

Q: Which inhibition does the source give for `CS(=O)(=O)Nc1ccc(C2=NN(S(C)(=O)=O)C(c3cccs3)C2)cc1` (stereo unspecified) here?
A: 0.6%

Q: Which inhibition does the source give for `COC(=O)N/N=C/c1cn(CCCOc2ccc(C)cc2)c2ccccc12` here?
A: 55.6% (active)

Q: With `O=C(O)/C=C\C(=O)Nc1ccc(OCc2ccccc2)cc1` as the molecule, how does the inhibition read?
A: -4.77%

Q: Which inhibition does the source give for `COC(=O)CNC(=O)c1ccc(OC2CCN(C(=O)C3CC3)CC2)cc1` here?
A: -6.39%

Q: For `CCOc1ccc(NC(=O)CCS(=O)(=O)c2ccc3c(c2)CCCN3C(=O)CC)cc1`, which inhibition is on record?
A: 62.8% (active)

Q: With `O=S(=O)(c1ccccc1)c1nc(-c2ccccc2F)oc1NCc1cccnc1` as the molecule, how does the inhibition read?
A: 0.99%

Q: Which inhibition does the source give for `COc1ccccc1C1=Nc2cccc3cccc(c23)N1` here?
A: 69.7% (active)

Q: Which inhibition does the source give for `COc1ccc(C(=O)O/N=C(\N)Cc2ccc(Cl)cc2Cl)cc1OC` here?
A: 71.9% (active)

Q: With `CN1CCN(CC(=O)C23CC4CC(CC(C4)C2)C3)CC1` as the molecule, how does the inhibition read?
A: 88.5% (active)

Q: Which inhibition does the source give for `O=C1Oc2ccccc2C(=O)/C1=C/c1ccccc1O` here?
A: 7.18%

Q: Which inhibition does the source give for `CCC(=O)c1ccc(OCC(O)Cn2nc(C)c(C(C)=O)c2C)cc1` (stereo unspecified) here?
A: -1.66%

Q: With `COc1ccc(Br)cc1/C=N/Nc1ccc(Cl)c(C(=O)O)c1` as the molecule, how does the inhibition read?
A: -11.3%

Q: For `Cc1ccc(NC(=O)Cn2nc(C)c3ccccc3c2=O)c(C)c1`, which inhibition is on record?
A: 34.8%

Q: Which inhibition does the source give for `O=C(NCc1cccnc1)c1cn(-c2ccccc2)nc1-c1cccs1` here?
A: 1.01%

Q: For `Cc1cccc2c(=O)n3c(nc12)CCCCC3`, which inhibition is on record?
A: -1.77%

Q: For `c1ccc2c(NC3C4CC5CC(C4)CC3C5)nc(N3CCOCC3)nc2c1` (stereo unspecified), which inhibition is on record?
A: 69.9% (active)

Q: With `CCN(Cc1nc2ccccc2c(=O)[nH]1)Cc1cc(=O)oc2cc(C)c(C)cc12` as the molecule, how does the inhibition read?
A: 73.8% (active)

Q: For `CC(=O)N1CCN(S(=O)(=O)c2c(F)cc(F)c(Cl)c2F)CC1`, which inhibition is on record?
A: 0.83%

Q: With `Cc1cc(NS(=O)(=O)c2ccc(NC(=O)c3cccc(OC(F)F)c3)cc2)nc(C)n1` as the molecule, how does the inhibition read?
A: -1.79%

Q: With `Cc1ccc(N(C(=O)Cc2cccs2)C2C=CS(=O)(=O)C2)cc1Cl` (stereo unspecified) as the molecule, how does the inhibition read?
A: 3.36%

Q: Which inhibition does the source give for `N#CCC(=O)N/N=C/c1ccc(SCC(=O)Nc2ccccc2)o1` here?
A: -1.51%

Q: With `c1ccc2c(NCC3CCCO3)nc(-c3ccncc3)nc2c1` (stereo unspecified) as the molecule, how does the inhibition read?
A: 3.5%

Q: With `O=C(O)CCC(=O)N(Cc1ccco1)c1nc(-c2ccccc2)cs1` as the molecule, how does the inhibition read?
A: -11.4%

Q: With `N#Cc1ccc(N2Cc3ccccc3/C2=N/C(=O)Nc2ccc(Cl)cc2)cc1` as the molecule, how does the inhibition read?
A: 71.6% (active)

Q: For `CN1C(=O)/C(=C/C=C2\SCCN2C)OC1=S`, which inhibition is on record?
A: 12.9%

Q: Which inhibition does the source give for `CCC(C)N(C(=O)COC(=O)C1C(C(=O)OC)=C(C)NC(C)=C1C(=O)OC)C1CCS(=O)(=O)C1` (stereo unspecified) here?
A: -3.21%

Q: Which inhibition does the source give for `CC(=O)Nc1ccc(S(=O)(=O)NC2(C(F)(F)F)C(=O)NC(C)=C2C#N)cc1` (stereo unspecified) here?
A: -4.23%

Q: Which inhibition does the source give for `CSCCC(=O)N1CCCC(CNC(=O)c2ccccc2Cl)C1` (stereo unspecified) here?
A: -3.88%

Q: With `CCOC(=O)C1CCCN(C(=O)/C=C/c2ccc(OC)cc2)C1` (stereo unspecified) as the molecule, how does the inhibition read?
A: 7.27%

Q: Which inhibition does the source give for `Nc1ccc(S(=O)(=O)Nc2nccc(/C=C/c3ccc(Br)s3)n2)cc1` here?
A: 1.78%

Q: With `COc1ccc(CCNC2=C(Cl)C(=O)N(Cc3ccccc3)C2=O)cc1OC` as the molecule, how does the inhibition read?
A: 8.4%

Q: For `COc1ccccc1NC(=O)CSc1nnc(-c2ccoc2C)n1CCc1ccccc1`, which inhibition is on record?
A: 76.2% (active)

Q: For `O=C(CCN1CCCCC1)N=Nc1c(O)[nH]c2ccccc12`, which inhibition is on record?
A: 11.4%

Q: With `CC(C)Cn1c(N2CCN(C(=O)/C=C/c3ccccc3)CC2)nc2ccccc21` as the molecule, how does the inhibition read?
A: 5.8%

Q: Which inhibition does the source give for `O=C(Nc1nc(-c2cccnc2)cs1)c1ccccc1F` here?
A: -2.37%

Q: For `Cc1cc(C(=O)NNC(=O)c2cccc(S(=O)(=O)N3CCOCC3)c2)c2ccccc2n1`, which inhibition is on record?
A: -9.98%

Q: For `CC(C)c1nc(N2CCOCC2)c(C#N)c2c1COC(C)(C)C2`, which inhibition is on record?
A: 4.48%

Q: Which inhibition does the source give for `CNS(=O)(=O)c1ccc(NC(=O)C2CC(=O)N(c3ccc(Cl)cc3)C2)cc1` (stereo unspecified) here?
A: 13.6%

Q: For `COc1ccc(C[C@H]2CN3C(=NC[C@H]3C)N2CCNC(=O)CCC2CCCCC2)cc1`, which inhibition is on record?
A: 31.8%

Q: Which inhibition does the source give for `CCCCCCn1c(CN2CCCCC2)nc2c1c(=O)n(C)c(=O)n2C` here?
A: 6.89%

Q: Which inhibition does the source give for `CC1=NCCN1S(=O)(=O)c1cccc([N+](=O)[O-])c1` here?
A: 0.00784%

Q: With `CCOc1ccc(C(c2c(C)[nH][nH]c2=O)c2c(C)[nH][nH]c2=O)cc1OCC` as the molecule, how does the inhibition read?
A: 22.5%

Q: Which inhibition does the source give for `c1ccc2[nH]c(-c3nc4ccccc4[nH]3)nc2c1` here?
A: 33.9%

Q: With `Cn1cc([N+](=O)[O-])c(C(=O)Nc2cnn(Cc3ccc(F)cc3)c2)n1` as the molecule, how does the inhibition read?
A: 98.6% (active)

Q: Which inhibition does the source give for `COC(=O)c1ccc(NC(=S)Nc2cccc(C)n2)cc1` here?
A: 1.93%

Q: For `Cc1ccc(C(=O)N/C(=C\c2cccs2)C(=O)NCCc2ccccn2)cc1C`, which inhibition is on record?
A: 16.6%

Q: With `Cc1ccc(C(=O)N/C(=C/c2ccco2)C(=O)NCCc2c[nH]c3ccccc23)cc1C` as the molecule, how does the inhibition read?
A: 32.8%

Q: For `Cc1noc(C)c1COc1ccc2ccc(=O)oc2c1`, which inhibition is on record?
A: -4.27%

Q: For `Cc1cccc(C)c1NC(=O)Nc1ccccc1-n1ccnc1`, which inhibition is on record?
A: -5.13%

Q: With `c1ccc(C2c3[nH]c4ccccc4c3CCN2Cc2cccn2-c2cccnc2)nc1` (stereo unspecified) as the molecule, how does the inhibition read?
A: 0.1%

Q: For `OCCC1CN(Cc2cccn2-c2nccs2)CCN1CCc1ccccc1` (stereo unspecified), which inhibition is on record?
A: 11.3%

Q: Which inhibition does the source give for `COc1cc(COCC(O)CN2CCN(Cc3ccc4c(c3)OCO4)CC2)cc(OC)c1OC` (stereo unspecified) here?
A: 2.04%

Q: With `CC(C)CC(=O)NC(=S)Nc1ccc(F)cc1F` as the molecule, how does the inhibition read?
A: -0.93%

Q: For `O=C(Nc1ccc2oc(-c3ccc4ccccc4c3)nc2c1)c1cccs1`, which inhibition is on record?
A: -1.1%

Q: For `Cn1cc(/C=C/c2nc3ccccc3c(=O)n2-c2cccc([N+](=O)[O-])c2)c2ccccc21`, which inhibition is on record?
A: 63.9% (active)

Q: For `COc1ccc(S(=O)(=O)N2CCOCC2)cc1C(=O)Nc1nc2ccccc2s1`, which inhibition is on record?
A: -3.71%

Q: With `Cc1[nH]n(-c2ccc([N+](=O)[O-])cc2)c(=O)c1C=NCCN1CCN(C(=O)c2ccccc2F)CC1` as the molecule, how does the inhibition read?
A: -1.62%

Q: With `Cc1nc(SCC(=O)Nc2cc(C)on2)c2c3c(sc2n1)CCCC3` as the molecule, how does the inhibition read?
A: 1.37%

Q: With `c1ccc(Cc2cc[n+](Cc3ccccc3)cc2)cc1` as the molecule, how does the inhibition read?
A: 52% (active)

Q: With `COc1ccc(CN2CCN(Cc3cn(C)nc3-c3ccccc3)CC2CCO)c(C)c1C` (stereo unspecified) as the molecule, how does the inhibition read?
A: -0.96%

Q: Which inhibition does the source give for `COC(=O)Cc1ccc(Oc2ncc(C(F)(F)F)cc2Cl)cc1` here?
A: -7.25%

Q: For `O=C(C1CCN(S(=O)(=O)c2cnc[nH]2)CC1)N1CCN(Cc2ccc3c(c2)OCO3)CC1`, which inhibition is on record?
A: -5.72%

Q: With `O=C(O)c1ccc(NC(=O)c2cn(-c3ccccc3)nc2-c2ccc(Cl)cc2)cc1` as the molecule, how does the inhibition read?
A: -2.74%

Q: With `COC(=O)c1ccc(/C=N/N2C(C)CCCC2C)cc1` (stereo unspecified) as the molecule, how does the inhibition read?
A: 1.84%

Q: For `O=C(/C=C/c1ccc2c(c1)OCO2)NCc1cn2cc(Cl)ccc2n1`, which inhibition is on record?
A: -4.11%

Q: For `CC(=O)c1cc(C#N)c(SCC(=O)Nc2nccs2)nc1C`, which inhibition is on record?
A: 1.83%

Q: With `Cc1ccc(-c2cc(C(=O)N3CCc4ccccc4C3)no2)cc1` as the molecule, how does the inhibition read?
A: -3.45%

Q: For `COc1ccc(OC)c(Cc2nnc(CCC(=O)NC3CCCC3)o2)c1`, which inhibition is on record?
A: -0.8%

Q: For `COC(=O)c1ccc(NC(=O)Nc2ccc(C)cc2)cc1`, which inhibition is on record?
A: 91.7% (active)

Q: Which inhibition does the source give for `COC(=O)CCNC(=O)c1ccc2[nH]c(C)c(C)c2c1` here?
A: -6.37%

Q: With `S=c1[nH]ccn1-c1ccc(Cl)cc1` as the molecule, how does the inhibition read?
A: -8.82%

Q: With `COc1cc(/C=N\NC(=O)c2nonc2N)c(OC)cc1Br` as the molecule, how does the inhibition read?
A: -4.69%

Q: Which inhibition does the source give for `Cc1ccc(-c2cc(=O)c3ccc(F)cc3[nH]2)cc1` here?
A: 1.73%

Q: With `COc1cc(C)c(S(=O)(=O)N2CCOCC2)c(C)c1C` as the molecule, how does the inhibition read?
A: -1.23%

Q: Which inhibition does the source give for `CC(C)(C)NCCCOc1ccc(Cl)cc1C(C)(C)C` here?
A: 100% (active)

Q: With `CCOC(=O)C1(Cc2cccc(OC)c2)CCCN(S(=O)(=O)c2cccnc2)C1` (stereo unspecified) as the molecule, how does the inhibition read?
A: 1.74%

Q: With `COc1ccc(N=C2SC(C(=O)Nc3ccc(F)cc3)CC(=O)N2C)cc1` (stereo unspecified) as the molecule, how does the inhibition read?
A: 20.6%

Q: For `COC(=O)[C@H](Cc1ccccc1)NC(=O)N1CC(C)OC(C)C1` (stereo partly specified), which inhibition is on record?
A: 15.6%

Q: Which inhibition does the source give for `C[C@@H](C(=O)N1CCNCC1)n1cc(CCC(=O)O)nn1` here?
A: -3.38%

Q: With `CCOc1c(CNCc2ccc(C(=O)O)cc2)cccc1OC` as the molecule, how does the inhibition read?
A: -5.92%

Q: Which inhibition does the source give for `O=C(O)c1ccc(NC(=O)C2CCCCC2)cc1` here?
A: -6.65%

Q: With `CCOC(=O)c1[nH]c2ccc(OC)cc2c1NC(=O)N1CCOCC1` as the molecule, how does the inhibition read?
A: 2.48%

Q: For `CCOC(=O)c1cnn(Cc2ccccc2Cl)c1N`, which inhibition is on record?
A: 0.00878%

Q: Which inhibition does the source give for `Cc1cc(C)c2nc(SCCC#N)nc(C)c2c1` here?
A: 5.11%

Q: Which inhibition does the source give for `COc1ccc(NC(C)=O)cc1NC(=O)CN1CCN(c2ccccn2)CC1` here?
A: -3.06%

Q: For `COc1cccc(/C=N/NC(=O)c2cccc([N+](=O)[O-])c2)c1OS(=O)(=O)c1ccc(C)cc1`, which inhibition is on record?
A: 55.1% (active)

Q: For `CSc1ccccc1NC(=O)CN(C)CC(=O)Nc1cccc(Br)c1`, which inhibition is on record?
A: 18.6%

Q: For `COc1cc(C)c(C(C)C)cc1S(=O)(=O)n1ccnc1`, which inhibition is on record?
A: 97.8% (active)

Q: Which inhibition does the source give for `CC1CN(CCCOc2ccccc2-c2ccccc2)CC(C)O1` (stereo unspecified) here?
A: 88.7% (active)

Q: For `CC(C)Cn1c(CCC(=O)O)ccc1-c1cccs1`, which inhibition is on record?
A: 95.5% (active)

Q: For `COc1cc(N/C=C2\CC(=O)NC(C)=C2C#N)cc(OC)c1OC`, which inhibition is on record?
A: -6.28%

Q: Which inhibition does the source give for `COc1cccc(C(=O)Nc2nc3ccc(S(C)(=O)=O)cc3s2)c1` here?
A: 16%

Q: With `O=C(O)CSc1nnc(-c2ccc3c(c2)OCO3)n1-c1ccccc1` as the molecule, how does the inhibition read?
A: -2.94%

Q: With `Cc1ccc(SCCC(=O)OCC(=O)Nc2ncc(Cl)cc2Cl)cc1` as the molecule, how does the inhibition read?
A: -4.94%

Q: With `COc1cc(/C=C2/C(=O)ON=C2C)ccc1OCc1cccc(F)c1` as the molecule, how does the inhibition read?
A: 53.5% (active)

Q: For `COc1cccc(-n2c(SCC(=O)c3c[nH]c4ccccc34)nc3ccccc3c2=O)c1`, which inhibition is on record?
A: 92.9% (active)
